Assay results from ChEMBL document CHEMBL4513216, “Probing the Open Global Health Chemical Diversity Library for Multistage-Active Starting Points for Next-Generation Antimalarials” (ACS Infect Dis, 2020).
About 8,600 (12%) of roughly 69,000 compounds showed an effect of 50% or more. For the sample, strong results were picked, then their nearest neighbours and some compounds at random.

test system: Plasmodium berghei; assay: Screen against P. berghei liver stage (PbLuc), transformed with Luciferase, at 10uM; format: functional, HepG2; conditions: tested at 10 uM

Structure (SMILES)	INHIBITION [%]
COc1ccc(COCC(O)CSc2ccc(NC(C)=O)cc2)cc1 (stereo not drawn)	5.75
CC(C)c1cc(C(=O)N2CCCN(Cc3ccccc3)CC2)n[nH]1	48.4
c1ccc(CCN2CCCC2c2cncc(Nc3nncs3)n2)cc1 (stereo not drawn)	11.8
COc1cccc(-c2noc(-c3ccc(NCCCO)nc3)n2)c1OC	43.9
Cc1nccn1-c1cccc(C2CCCN(C(=O)c3cc[nH]n3)C2)n1 (stereo not drawn)	53.8
CN(c1ncnc2c1cnn2C)C1CCCN(c2cccnn2)C1 (stereo not drawn)	-12.7
CCc1c(C)sc2nc3n(CCN(C)C)nc(SC)n3c(=O)c12	30.5
CC1=Nc2c(c(=O)[nH]n2C2CCOCC2)C(c2cccc(O)c2)S1 (stereo not drawn)	0.29
CC(=O)N(Cc1ncc(C)o1)C1CCN(Cc2ccccc2C#N)C1 (stereo not drawn)	9.64
N#Cc1ccc(C(=O)N2CCc3c(COCC4CC4)cncc3C2)cc1	43
COCC(=O)Nc1cc(Br)cnc1OCC(F)(F)F	26
Cc1cnc(N2C[C@@H]3[C@@H](C2)OCC(=O)N3CC(C)C)nc1	40.8
CCc1cc(N(C)CCc2c(C)n[nH]c2C)ncn1	23
CN(C)CCN(Cc1ccccc1)C(=O)C1=NNC(=O)CC1	18
CCc1nc(NCCc2c(C)nn(CC)c2C)c2cnn(C)c2n1	65.7
O=c1ccc2c(n1CCN1CCCC1)CCN(Cc1ccoc1)CC2	8.47
CN(CCc1ccncc1)CC1CCCN1c1cccnn1 (stereo not drawn)	-69.3
O=C(NC1CC1)C1=CC2(CCN(CC3CC3)CC2)c2ccccc21	37.1
O=S(=O)(Cc1c(F)cccc1Cl)Cc1nnnn1C1CC1	25.8
O=C(c1cc[nH]n1)N1CCc2ccc(S(=O)(=O)N3CCOCC3)cc2C1	26.5

Structure (SMILES)	INHIBITION [%]
O=C(NCCn1nc2ccccn2c1=O)c1sccc1-c1ccccc1	-20.53
O=C1CCCN1CC1CN(CC2CCOCC2)Cc2nccn2C1 (stereo not drawn)	57.4
CCCN1CCN(CC(O)c2ccc(OC(F)(F)F)cc2)CC1 (stereo not drawn)	33.7
Cc1ccc(CN(CCCN2CCOCC2)Cc2cnc(C)n2C)o1	-11.7
COC(=O)c1ccc(CN2CCC(c3n[nH]c(C)n3)CC2)s1	16.3
CCNc1cc2c(nn1)CCN(C(=O)c1cccc3c1OCCO3)C2	3.81
O=C(N1CCCC1)N1CCC[C@]2(C[C@@H](OCc3ccncc3)CO2)C1	53.9
C=C(C)CN1CCC(NC(=O)Nc2ccc(F)c(C(N)=O)c2)CC1	42.3
CNC(=O)c1cccnc1NCc1ccc(Cn2ccnc2)cc1	85.7
CCOCCCC(=O)NS(=O)(=O)c1ccc(C)s1	11.3
CN(CC1CCCO1)c1nc(-c2cccnc2)nc2c1CCNCC2 (stereo not drawn)	7.43
COc1ccc(CN(C)C2CCN(S(C)(=O)=O)CC2)c2cccnc12	30.5
CC(=O)N1CCCn2nc(CNS(=O)(=O)N3CCC(C)CC3)cc2C1	15.7
CNC(=O)CN(C)C(=O)Cc1csc(C(C)C)n1	12.3
CCC(O)CNc1ccc(-c2nc(CC(C)C)no2)cn1 (stereo not drawn)	1.79
Cn1ncc2c1CCCN(C(=O)C1CC1)C2	24.69
COc1ccc(C2(NC(=O)c3ccc(=O)n(C)n3)CCCC2)cc1	17.7
CC(=O)N1CCCC1C(=O)NCCOc1c(C)cccc1C (stereo not drawn)	-57.4
CN1CC2(CCN(C(=O)c3ccc(=O)n(C)c3)CC2)CC1=O	50.5
Cn1cc(S(=O)(=O)NCc2ccc(F)cc2)cn1	24.175

Structure (SMILES)	INHIBITION [%]
COC(=O)c1cccn1C1CCN(Cc2nc3ccccc3o2)CC1	15.6
Cc1cc(N2CCOC(c3ccc(N(C)C)cn3)C2)nc(N)n1 (stereo not drawn)	-0.6
O=C(c1cnccn1)N1CCN(CC2CC2)c2ncccc2C1	-21.1
O=S(=O)(CC1CCCO1)Nc1cc(Cl)ccc1-n1cccn1 (stereo not drawn)	-15.5
O=C(NCc1ccccn1)[C@H]1COC[C@H]2CN(Cc3ccoc3)C[C@H]21	31.8
Cc1nc2n(n1)CC(NCc1cc(Cl)c3c(c1)OCCO3)CC2 (stereo not drawn)	13.6
COCc1cc(O)nc(C2CCCN(Cc3cccc(OC)c3)C2)n1 (stereo not drawn)	57.5
O=C(c1ccccn1)N1CCC(S(=O)(=O)c2ccccc2)C1 (stereo not drawn)	45.5
Cc1nc(COc2ccc(CNCC3CN(C)CCO3)cc2)cs1 (stereo not drawn)	32.4
COc1ccc(CNC(C)Cn2cccn2)cc1F (stereo not drawn)	59.4
COCCN(C)C[C@@H]1CN(C(=O)C(C)(C)c2ccccc2)C[C@@H]1CO	60.6
CC(C)(C)NC(=O)CN1CCCN(Cc2ccc(C#N)cc2)CC1	-7.77
CCC(=O)NCC(c1ccc(SC)cc1)N1CCc2sccc2C1 (stereo not drawn)	28.3
Cn1cc(CN2CCOCC3(CCN(C4CCOCC4)C3)C2)cn1 (stereo not drawn)	11.6
COC[C@H]1CCC[C@H]1Nc1ncnc2c1CCNCC2	-6.94
CSc1ncc(C(=O)NCCn2nccc2C)cn1	5.785
c1csc(CN2CCO[C@H]3[C@H](OCCN4CCCC4)CC[C@@H]32)n1	16.8
CN(c1ncnc2ccccc12)C1CCCN(c2cccnn2)C1 (stereo not drawn)	52
